# Data reported in PubChem BioAssay (Tox21).
# Records with an inconclusive call do not appear. Calls of active or inactive are those of the source. Calls come from the whole dose curve; as a rule, active = well fitted inhibition curve with a large enough effect in the repeat runs; inconclusive = weak or mixed curves; inactive = no such curve, though single readings can be large or run the other way.
# Experiment: qHTS assay to identify small molecule antagonists of the estrogen related receptor (ERR) signaling pathway from Tox21 library (AID 1224848); note: nearly all actives have a fitted effect of over 50% in size
# Conditions: ERR reporter cell line, luciferase antagonist mode, 18 h; series mostly up to 92.4 µM; activity, negative = inhibition: at the top concentration
# Excerpt: U.S. Tox21 Program National Center for Advancing Translational Sciences [NCATS] NIH Chemical Genomics Center [NCGC] U.S. Environmental Protection Agency [EPA] National Institutes of Environmental Health Sciences [NIEHS] National Toxicology Program [NTP] U.S. Food and Drug Administration [FDA] Tox21 Assay Overview: Estrogen related receptors (ERRs), the first orphan nuclear receptors discovered, play an important role in the control of cellular energy metabolism. ERRs are required for high-energy production in response to the environmental challenges. ERR-alpha was also identified as an adverse marker for breast cancer progression; ERR-alpha-positive tumors have a poor prognosis. To screen and to identify environmental compounds that perturb the ERR signaling pathways could provide valuable information for potential therapeutic or preventive measures in the treatment of metabolic disease. For identifying ERR antagonists, ERR cell line (provided by NTP) has been used to screen Tox21 10K library.
# Tox21 Assay Protocol Summary: The ERR cells were dispensed at 2,000 cells/5 ul/well in 1536-well white plates using a Multidrop dispenser. After the assay plates were incubated at a 37 C/5% CO2 incubator for 6 hours, 23 nL of compounds dissolved in DMSO, positive and negative controls or DMSO only was transferred to the assay plate by a pin tool. The plates were incubated at 37 C for 18 hours. 4 ul/well of One-Glo reagent was added into the assay plates using a Flying Reagent Dispenser. After 30-minute incubation at room temperature, the luminescence intensity in the plates was measured using a ViewLux plate reader.
# % is set by controls: 0 for no effect and ±100 for the full control effect.
row,SMILES,"activity, negative = inhibition"
1,CN(C)CCOCCO,8.25% (inactive)
2,C[C@@H](O)[C@H]1C(=O)N2C(C(=O)O)=C(SCCN=CN)C[C@H]12,9.75% [at 42.5 µM] (inactive)
3,CCOc1cc(NC(C)=O)ccc1C(=O)OC,-3.92% [at 42.5 µM] (inactive)
4,COCCOCCOCCOCCOCCO,6.37% (inactive)
5,C=C1CC/C=C(\C)CC[C@@H]2[C@@H]1CC2(C)C,0.426% (inactive)
6,C=C(C)C(=O)OCCOP(=O)(O)OCCOC(=O)C(=C)C,10.6% (inactive)
7,CC(=O)Nc1ccc(S(=O)(=O)Cl)cc1,-1.68% (inactive)
8,O=C(NCC(O)CO)c1c(I)c(C(=O)NCC(O)CO)c(I)c(N(CCO)C(=O)CO)c1I (stereo not given),7.76% [at 42.5 µM] (inactive)
9,CCN(CC)CC(=O)Nc1c(C)cccc1C,14.9% [at 42.5 µM] (inactive)
10,CC(=O)c1sc(C)nc1C,-17.3% (inactive)
11,CCCOC(OCCC)OCCC,6.01% (inactive)
12,CCCCC(CC)COCCO (stereo not given),8.3% (inactive)
13,COc1ccc(-c2cc(=O)c3c(O)cc(O[C@@H]4O[C@H](CO[C@@H]5O[C@@H](C)[C@H](O)[C@@H](O)[C@H]5O)[C@@H](O)[C@H](O)[C@H]4O)cc3o2)cc1O,-24.7% [at 42.5 µM] (inactive)
14,C[Si](C)=O,1.05% [at 8.39 µM] (inactive)
15,Cc1cc(Cl)c(C)cc1Cl,-8.6% (inactive)
16,Nc1ccc(S(=O)(=O)Nc2ccc(Cl)nn2)cc1,8.46% [at 42.5 µM] (inactive)
17,BrCc1cccc(Oc2ccccc2)c1,0.848% (inactive)
18,CC/C=C\CC1=C(C)CCC1=O,-16.9% (inactive)
19,CO[C@@H]1[C@@H](OC(N)=O)[C@@H](O)[C@H](Oc2ccc3c(O)c(NC(=O)c4ccc(O)c(CC=C(C)C)c4)c(=O)oc3c2C)OC1(C)C,-3.98% [at 42.5 µM] (inactive)
20,CCCCNC1CC(C)(C)NC(C)(C)C1,12.8% (inactive)

row,SMILES,"activity, negative = inhibition"
1,C[C@@H](Oc1ccc(CNC(=O)c2cccnc2Oc2ccc3c(c2)OCO3)c(F)c1)C(=O)O,7.23% (inactive)
2,OCCC(F)(F)C(F)(F)C(F)(F)C(F)(F)C(F)(F)C(F)(F)C(F)(F)C(F)(F)F,23% (inactive)
3,CC(C)(C)OC(=O)c1ccc(O)cc1,22.1% (inactive)
4,COc1ccc(Br)c(C)c1,-2.11% (inactive)
5,CCNC(=O)C1CC(C)CCC1C(C)C (stereo not given),-15.2% (inactive)
6,CCc1ccc(C=O)cc1,8.8% (inactive)
7,COc1nccnc1NS(=O)(=O)c1ccc(N)cc1,-3.08% [at 42.5 µM] (inactive)
8,C#CC(C)N(C)C(=O)Nc1ccc(Cl)cc1 (stereo not given),5.53% (inactive)
9,CCCCCCOC(=O)CC,-0.0585% (inactive)
10,CC(=O)N[C@@H](CCC(=O)O)C(=O)O,9.72% [at 42.5 µM] (inactive)
11,Nc1ccc([N+](=O)[O-])c(N)c1,7.29% (inactive)
12,Cc1ccccc1N=O,9.9% (inactive)
13,Cc1c(I)c(=O)n(-c2ccccc2)n1C,4.32% [at 42.5 µM] (inactive)
14,COC(=O)[C@@H]1[C@H]2C[C@H]3c4[nH]c5ccccc5c4CCN3C[C@@H]2CC[C@@H]1O,60.5% [at 42.5 µM] (inactive)
15,CC(C)(C)c1cc(CCC(=O)NN)cc(C(C)(C)C)c1O,-14.9% (inactive)
16,O=C(c1ccc(O)cc1)c1ccc(O)c(O)c1O,-6.32% (inactive)
17,Cc1cc2cc3c(C)cc(=O)oc3c(C)c2o1,13.3% [at 42.5 µM] (inactive)
18,N[C@@H](CCC(=O)Nc1ccc([N+](=O)[O-])cc1)C(=O)O,-26.4% (inactive)
19,CCCCN,5.24% [at 42.5 µM] (inactive)
20,CCC(C)(CCC(C)C)C(=O)O (stereo not given),-0.807% (inactive)
